Rows were chosen to be rich in hits. Some 6.5% of all compounds tested hit in one or more screens of this group.
HT1080 IDH1KD tx – qHTS for induction of synthetic lethality in tumor cells producing 2HG: qHTS for the HT-1080-IDH1KD cell line. HT-1080 IDH1 knockdown viability, ATP luminescence, 48 h. Potency, µM (titrated, usually from 46.1 µM), for the others: at the top dose activity, negative = toxicity, most hits filed as cytotoxic. actives 2% (n = 360,000);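 further: potency means the concentration at half of the fitted maximal effect; 0% = DMSO wells and -100% = cell-free medium wells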
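HT-1080-IDH1KD cells (IDH1 knocked down), 750/well in RPMI with 5% FBS, treated with compound 48 h at 37 degrees C. Viability by CellTiter-Glo luminescence, normalised to DMSO and no-cell wells; concentration-response curves classed.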
TGFb SMAD3 inh – qHTS for Inhibitors of TGF-b | actives 1.2% (n = 410,000) | Potency, µM (titrated, usually from 46.1 µM), inactives show top-dose activity, negative = inhibition, usual class: inhibitors | HepG2 CAGA-GFP TGF-b/SMAD3 reporter, GFP fluorescence, 18 h; TGF-beta stimulated, 500 pg/mL final; further: potency means the concentration at half of the fitted maximal effect; on the % scale 0 is the no-effect control and ±100 the full control effect; nearly all actives have a fitted effect of over 65% in size
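Inhibition was scored as loss of TGF-beta-induced (500 pg/mL final, 18 hours, 37 degrees C) GFP in HEPG2 cells carrying a CAGA-GFP reporter, in DMEM with 1% FBS. Well GFP was summed per cell; Activity was normalised to unstimulated and stimulated DMSO wells, then concentration-response fitting.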
HepG2 tox – qHTS for Inhibitors of TGF-b: Cytotox Counterscreen; HepG2 CAGA-GFP viability, ATP luminescence, 18 h; Potency, µM (series often up to 46.1 µM), inactives show at the highest dose activity change, negative = cytotoxicity, hits mostly cytotoxic; actives 0.76% (n = 410,000); further: potency means the concentration at half of the fitted maximal effect
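CellTiter-Glo luminescence gave cytotoxicity after 18 hours at 37 degrees C. The cells were HepG2 CAGA-GFP in 1% FBS DMEM, stimulated with 500 pg/mL TGF-beta after compound addition. %Activity was normalised to no-cell wells (complete cell-killing) and DMSO (no toxicity), and curves were fitted and classified.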
IL1B secr inh – qHTS for Inhibitors of Inflammasome Signaling: IL-1-beta AlphaLISA Primary Screen | THP-1 LPS/ATP IL-1B secretion, AlphaLISA, 16 h; active compounds read low | activity change, % at 57.5 µM | actives 4.7% (n = 360,000); in the data active means activity change below about -50%; inconclusive means mostly about -30% to -49%; further: on the % scale 0 is the no-effect control and ±100 the full control effect
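Secreted IL-1B measured by AlphaLISA bead assay after 16 h compound exposure of THP-1 cells; compounds (final up to 57.5 uM) added 1 h before LPS (250 ng/mL) and ATP (1.25 mM) stimulation; lower signal means less secretion.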
HT1080-NT tox – qHTS for induction of synthetic lethality in tumor cells producing 2HG: qHTS for the HT-1080-NT fibrosarcoma cell line | HT-1080-NT fibrosarcoma viability, CellTiter-Glo ATP luminescence, 48 h | Potency, µM (highest dose often 46.1 µM), inactives show top-dose activity, negative = less viability, actives largely listed as cytotoxic | actives 1.6% (n = 360,000);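 further: NT is the 2HG producing partner of a matched IDH1 knockdown line; potency means the concentration at half of the fitted maximal effect; 0% = DMSO-treated cells and -100% = media-only wells without cells; nearly all actives have a fitted effect of over 55% in size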
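750 cells/well, RPMI + 5% FBS; 2 h settle, compound pin-transfer, 48 h at 37 degrees C. CellTiter-Glo 10 min RT, luminescence. Normalized to DMSO and media-only wells.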
Giardia kill – Small Molecules that selectively kill Giardia lamblia: qHTS. Giardia lamblia trophozoite viability. activity change, % at 7.66 µM, hits read low. actives 0.15% (n = 340,000); in the data active means activity change below about -80%; inconclusive means between about -30% and that limit;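 further: parasites exposed to compound for two days anaerobically before the ATP read; on the % scale 0 is the no-effect control and ±100 the full control effect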
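Compounds were tested on trophozoites seeded at 100 cells/well and held 48 hrs at 37 deg C anaerobically. An ATP-based luminescent kit measured the remaining live cells.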
An asterisk follows results filed as active; ? = inconclusive; . = no result given; [ ] = remark or other dose. Unless noted, the call rests on the fitted dose curve; in most records, active means well fitted curve in the direction sought with a large enough effect; inconclusive means small, poorly fitted or top-dose-only effect, or another doubt; inactive means no such curve, though single readings can be large; an effect the other way counts as inactive or inconclusive.

SMILES	HT1080 IDH1KD tx	TGFb SMAD3 inh	HepG2 tox	IL1B secr inh	HT1080-NT tox	Giardia kill
c1ccc(-c2cc(-c3nnc4n3N=C(c3ccc5ccccc5c3)CS4)[nH]n2)cc1	17.8µM*	?	-65.6%	-64.5*	?	-4.5
CCCC(=O)Nc1cccc(NC(=O)c2ccc([N+](=O)[O-])cc2Cl)c1	-0.9%	2.4%	-1.0%	9.7	1.6%	9.0
N#Cc1sc2nc3c(c(-c4ccco4)c2c1N)CCCC3	-9.9%	-17.5%	-52.5%	37.4	-11.7%	-19.5
COc1ccc(/C=N/Nc2nc(C)cc(-c3ccccc3)n2)cc1OC	-24.4%	-14.8%	-33.5%	?	-27.5%	3.4
CC1CCCCC12NC(=S)N(c1ccccc1)N2 (stereo unspecified)	14.5%	1.6%	15.0%	-0.4	11.2%	-10.2
COc1ccc(NC(=O)CSCc2ccccc2C)cc1	-2.7%	8.0%	24.1%	-1.2	6.4%	?
O=C(NCCO)c1ccc(-c2nnc(Nc3ccc(OC(F)(F)Cl)cc3)c3ccccc23)cc1	.	11.2µM*	-78.2%	.	.	.
Cc1ccnc(NC(=O)c2sc3ccccc3c2Cl)c1	-7.4%	?	-12.5%	0.0	1.5%	-80.2*
CC(=O)Nc1ccc(S(=O)(=O)NC2=NCN(CCO)CN2)cc1	.	15.2%	4.2%	.	.	.
CN(C)N1C(N)=C(C#N)C(c2ccsc2)C2=C1CC(C)(C)CC2=O (stereo unspecified)	34.7%	-5.9%	2.9%	0.0	2.5%	-5.9
COc1ccc2c(c1)c1c(c(=O)n(-c3ccccc3C)c(=O)n1Cc1c(F)cccc1Cl)n2C	.	0.4%	9.6%	.	.	.
Cc1ccc(C=Nc2ccccc2C(N)=O)cc1	5.62µM*	2.6%	-14.4%	40.5	7.08µM*	?
CCN(CC)C(=O)Cn1cc(S(=O)(=O)CC(=O)Nc2cc(C)on2)c2ccccc21	5.4%	26.8%	0.7%	2.3	2.8%	-0.4
COc1ccc(S(=O)(=O)N(Cc2nc(-c3cccc(C)c3)no2)C2CCCCC2)cc1	.	-7.6%	-7.6%	.	.	.
Cc1cc([N+](=O)[O-])ccc1-c1ccc(/C=N/NC(=O)Cc2ccccc2)o1	-23.1%	-16.9%	-20.9%	-9.2	-26.4%	12.6
C=CCNC(=O)/C(C#N)=C/c1cc(Br)ccc1OC	?	-25.5%	-37.2%	-26.1	20.6µM*	6.0
O=C(CSc1nc2nc(-c3cccs3)cc(C(F)(F)F)c2c(=O)[nH]1)Nc1c(F)c(F)c(F)c(F)c1F	-11.0%	-16.3%	-18.3%	-8.0	11.6µM*	-5.8
O=C(NCCSc1c[nH]c2ccccc12)c1ccc(Br)o1	13.2%	2.2%	-22.6%	-9.8	0.0%	-25.9
CC1CCc2[nH]c3ccc(C(=O)N(C)CC(=O)Nc4ccccc4Br)cc3c2C1 (stereo unspecified)	?	?	13.9%	-74.4*	-19.6%	4.3
CC(C)(C)OC(=O)n1cccc1/C=C1\c2ccccc2C(=O)N1c1ccccc1	5.7%	-16.5%	-8.2%	-1.9	-0.3%	-4.6
CSc1ccc(CN2CCCCCC2)cc1	-0.1%	25.1%	7.5%	-8.5	4.1%	-1.7
CC1(C(=O)N/N=C/c2c(F)c(F)c(F)c(F)c2F)CC1(Cl)Cl (stereo unspecified)	?	-23.8%	-110.5%	-99.5*	?	0.4
CCOc1ccc(CN2CCN(Cc3cccc4c3OCO4)CC2CCO)cc1 (stereo unspecified)	-3.4%	-2.9%	-7.9%	-4.0	-20.4%	2.1
COc1ccc(OC)c(C2CC(=O)c3c([nH]c(C(=O)OC(C)C)c3C)C2)c1 (stereo unspecified)	3.26µM*	-21.0%	-5.0%	10.3	5.8µM*	0.7
O=C(Cn1sc2ccccc2c1=O)Nc1ccccc1	?	17.8µM*	-94.2%	-104.2*	?	.
SMILES	HT1080 IDH1KD tx	TGFb SMAD3 inh	HepG2 tox	IL1B secr inh	HT1080-NT tox	Giardia kill
COc1ccc(-c2cn3cc(C)ccc3n2)cc1F	-2.2%	?	15.8µM*	-11.8	-8.6%	?
CCOC(=O)c1nc(Nc2ccc(Nc3ccccc3)cc2)c2ccccc2n1	?	-26.0%	-19.0%	-64.8*	-29.0%	-10.2
CC1(Cc2ccc(Cl)cc2)C(=O)Nc2ccc(S(=O)(=O)NC3CCCCC3)cc21 (stereo unspecified)	?	?	-64.5%	-7.8	?	.
COc1ccc(/C=C(/C(=O)c2cccs2)N2C=CC=CC2=C(C#N)C#N)cc1	?	?	11.2µM*	-95.2*	?	-0.2
C=C[C@]1(C)C=C2C(=O)[C@@]3(O)OC(=O)[C@@]4(CCCC(C)(C)[C@H]34)[C@@]2(O)CC1	2.91µM*	?	5.62µM*	-113.4*	2.91µM*	.
COc1ccc(CCn2c(C)nc3ccccc3c2=O)cc1OC	8.1%	-1.0%	-17.5%	-1.6	18.0%	1.6
COc1cc(/C=N/Nc2nc3ccccc3[nH]c2=O)ccc1O	18.9%	-12.0%	5.3%	5.1	6.8%	-0.8
Cc1cc(-c2nnc3n2N=C(c2ccccc2)CS3)n[nH]1	10.2%	-14.0%	-14.9%	.	4.1%	10.9
NCC/C=C1/c2ccccc2CSc2ccccc21	?	?	15.8µM*	-17.7	14.1µM*	0.9
Cc1cccc(COCC(Cc2ccccc2)N2CCN(C(=O)c3cccc(C)c3)CCC2=O)c1 (stereo unspecified)	-7.7%	?	-29.7%	-26.9	-6.4%	7.1
CN(C)c1ccc(C(CNS(=O)(=O)c2ccc(F)cc2)c2c[nH]c3ccccc23)cc1 (stereo unspecified)	-29.6%	?	-86.9%	-63.6*	-20.8%	2.2

Source: PubChem (National Center for Advancing Translational Sciences (NCATS))
